# Source: PubChem BioAssay AID493123 (National Center for Advancing Translational Sciences (NCATS), 2011)
# Unmarked numbers belong to inactive results. No rule for the calls is given here.
# Test: Concentration response confirmation assay for small molecule inhibitors of Shiga toxin
# Conditions: cell-based concentration response; series mostly up to 76.6 µM; activity, positive = inhibition: at the top concentration
row,Compound,"activity, positive = inhibition"
1,CC1CCC/C=C/C2CC(O)CC2C(O)/C=C/C(=O)O1 (stereo not drawn),2.01%
2,CCN1C(=O)/C(=C/c2ccc(OC)c(OC)c2)N=C1SCC(=O)NCc1ccco1,4.82%
3,CN(C)S(=O)(=O)c1ccc(C(=O)Nc2ccc(CN3CCCC3)cc2)cc1,-8.06%
4,Cc1cccc(NC(=O)CCN2C(=O)c3ccccc3S2(=O)=O)c1C,-9.39%
5,C=CCNC(=O)c1ccc(C)c(Br)c1,7.16%
6,COc1ccc(C(C)(C)C)cc1NC(=O)c1ccc2c(c1)SC1=NS(=O)(=O)CCN12,-12.2%
7,O=C(CC(c1ccccc1)c1cc(Cl)ccc1O)N1CCCC1 (stereo not drawn),-4.24%
8,CCn1c2ccccc2c2cc(NC(=O)c3cccc([N+](=O)[O-])c3)ccc21,7.93%
